Several values for one entry are separate records, joined by “and”; a condition that tells them apart may be missing. Equal values may be shown once. Inconclusive results are not listed. Activity calls are given as the source filed them. Unless noted, calls come from the whole dose curve; as a rule, active = well fitted curve in the direction sought with a large enough effect; inconclusive = small, poorly fitted or top-dose-only effect, or another doubt; inactive = no such curve, though single readings can be large; an effect the other way counts as inactive or inconclusive. Some results are limits rather than exact numbers.

The values below come from PubChem BioAssay (NCATS).

Experiment [1] concerns the target Glucocorticoid receptor (Homo sapiens) (UniProt P04150). Kind of experiment: GR-GFP Redistribution (AID 450;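 active = compounds whose dose series gives a full or clear partial fitted curve of increased nuclear translocation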; note: potency is the fitted concentration of half-maximal effect). As to conditions: U2OS GR-GFP nuclear translocation, laser cytometry, 2 h.
Experiment [2] shares this target. Briefly: GR-EFC Redistribution (AID 451; calls by dose curve; note: potency is the fitted concentration of half-maximal effect). To be noted: CHO-K1 GR-EFC translocation, beta-gal luminescence, 2 h. In a few lines:
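CHO-K1 cells expressing nuclear EA and GR-ED fragments of b-gal; compounds titrated up to 46 uM final, 2 h at 37 C. GR nuclear translocation read as complemented b-gal luminescence after 1 h RT detection.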

In experiment [3] the target is Mitogen-activated protein kinase 10 (Mus musculus) (UniProt Q61831). Kind of experiment: JNK3 AlphaScreen Assay (AID 530; active = well fitted curve in either direction with a large enough effect, not every such curve was filed as active;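 note: kinase came from lysate of stimulated human HepG2 cells; signal reports phosphorylation of biotinylated GST-cJun 1-79 at Ser73 with 10 µM ATP; % is set by controls: 0 for no effect and ±100 for the full control effect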). In a few lines:
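Activity was read by AlphaScreen after JNK3-containing HepG2 lysate (cytokine pre-activated) phosphorylated biotinylated GST-cJun with 10 uM ATP at room temperature. Phospho-Ser73 cJun antibody with Protein-A acceptor beads provided detection.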

A short description of experiment [4]: qHTS Assay for Lipid Storage Modulators (AID 1519; calls by dose curve; note: potency is the fitted concentration of half-maximal effect; for activity change, negative = inhibition: % is set by controls: 0 for no effect and ±100 for the full control effect). To be noted: Drosophila S3 cells, BODIPY lipid droplet/cell ratio, laser cytometry, cells loaded with oleic acid; for activity change, negative = inhibition: at 57.5 µM (top of the series). An outline of the steps: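 Cells seeded at 5,000 per well were treated with compounds over a concentration series and loaded with oleic acid (400 uM, as added). Lipid droplet fluorescence (488 nm excitation, 500-530 nm channel) was read by laser-scanning cytometry and normalized to 20 uM Triacsin C.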
For orientation: In qHTS, concentration-response curves come from the screen itself.

Experiment [5] concerns the target Ubiquitin carboxyl-terminal hydrolase 1 (Homo sapiens) (UniProt O94782). Kind of experiment: Inhibitors of USP1/UAF1: Pilot qHTS (AID 504865).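 Note: rhodamine fluorescence freed from ubiquitin-rhodamine substrate followed over time; top concentration of the series differs between compounds; % is set by controls: 0 for no effect and ±100 for the full control effect; nearly all actives have a fitted effect of over 35% in size.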 In a few lines:
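USP1/UAF1 complex at 1 nM preincubated 15 min at room temperature with compound, then Ub-Rho substrate added at 150 nM final. Fluorescence (480/540 nm) read kinetically in 50 mM HEPES pH 7.8, 0.5 mM EDTA, 1 mM TCEP, 0.1 mg/ml BSA, 0.01% Tween-20.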

The target in experiment [6] is DNA dC->dU-editing enzyme APOBEC-3G (Homo sapiens) (UniProt Q9HC16). Kind of experiment: qHTS for inhibitors of Vif-A3G interactions: Validation (AID 588379). Note: 0% is about no effect. In a few lines: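 Yellow fluorescence (Ex 488, Em 500-530) of Vif-coexpressing HeLa A3G-eYFP cells, scanned by Acumen cytometer, reports blocked A3G degradation. Cells plated at 700/well overnight at 37 deg C before compound addition, then a further overnight compound incubation at 37 deg C.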
DNA dC->dU-editing enzyme APOBEC-3G (Homo sapiens), sequence (Q9HC16 whole entry, looked up): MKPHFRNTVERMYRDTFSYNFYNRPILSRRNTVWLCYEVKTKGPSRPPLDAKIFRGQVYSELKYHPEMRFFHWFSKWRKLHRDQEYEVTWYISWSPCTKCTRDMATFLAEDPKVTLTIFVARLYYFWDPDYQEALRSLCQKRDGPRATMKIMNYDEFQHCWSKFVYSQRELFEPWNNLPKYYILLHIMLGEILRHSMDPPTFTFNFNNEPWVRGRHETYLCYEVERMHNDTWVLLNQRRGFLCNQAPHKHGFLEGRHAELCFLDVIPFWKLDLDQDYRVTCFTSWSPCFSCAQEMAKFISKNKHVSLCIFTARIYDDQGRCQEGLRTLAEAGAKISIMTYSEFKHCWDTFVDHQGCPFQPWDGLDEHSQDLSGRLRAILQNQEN

The subject of experiment [7] is Zika virus NS2B-NS3 protease. Kind of experiment: Primary screen GU AMC qHTS for Zika virus inhibitors (AID 1347154).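 Note: 0% = no-inhibitor control and -100% = no-enzyme control; nearly all actives have a fitted effect of over 70% in size.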 An outline of the steps: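 Unlinked Zika NS2B hydrophilic domain–NS3 protease complex at 25 nM in 10 mM Tris-HCl pH 8.0, 0.01% Tween 20, with an AMC peptide substrate. Fluorescence change (340/450 nm) over 15 min at room temperature, normalized to controls, fitted to 4-parameter Hill.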

Experiment [8] can be described thus: Primary qHTS for small molecule stabilizers of the endoplasmic reticulum resident proteome: Secreted ER Calcium Modulated Protein (SERCaMP) assay (AID 1508630). Note: % is set by controls: 0 for no effect and ±100 for the full control effect. In a few lines: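 The SH-SY5Y reporter protocol was run at 3 concentrations up to 38.3 uM (primary) or 11 concentrations (follow-up): 16 h compound, 100 nM thapsigargin for 4 h, then extracellular luciferase luminescence.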

Experiment [9] addresses Cytochrome P450 1A2 (Homo sapiens) (UniProt P05177). Kind of experiment: p450-cyp1a2 (AID 410; calls by dose curve; note: potency is the fitted concentration of half-maximal effect;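 for activity change, negative = inhibition: -100% = full effect of reference inhibitor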). In a few lines:
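Luminescent demethylation readout: Luciferin-ME (100uM, equal to Km) turned over by 20nM CYP1A2 for 60 min at room temperature after NADPH regeneration addition, following 10 min compound preincubation. Normalization used 57 uM furafylline as full inhibition.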

The target in experiment [10] is 3',5'-cyclic-AMP phosphodiesterase 4B (Homo sapiens) (UniProt Q07343). Kind of experiment: qHTS Assay for Inhibitors of PDE-IV (AID 607; active = well fitted activation curve with a large enough effect in the main read-out, with a control signal flat, not every such curve was filed as active; note: % of control where 0% means no effect). In a few lines:
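ACTOne HEK293 cells carry a modified cAMP-gated CNG channel and express endogenous PDE4; plated 1000 cells/well, compounds up to 22.9 uM final. Membrane-potential dye fluorescence (ex 535/em 590) was read; parental cells received 10 uM forskolin + 100 uM RO 20-1724.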

Experiment [11] deals with Guanine nucleotide-binding protein G(i) subunit alpha-1 (Homo sapiens) (UniProt P63096). Kind of experiment: qHTS Assay for Inhibitors of RGS12 GoLoco Motif Activity (Green Fluorophore) (AID 879).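 Note: 0% = labeled peptide with Gαi1 and full inhibition = labeled peptide alone without protein; negative values mean loss of peptide binding seen as reduced polarization.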 An outline of the steps:
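A drop in FITC polarization marked displacement of the FITC-tagged RGS12 GoLoco peptide (10 nM) from Gαi1 (50 nM). Compounds were incubated 10 min at room temperature in Tris pH 7.5 buffer containing 150 mM NaCl, 0.1 mM GDP and 0.05% NP40; unlabeled peptide titration served as control.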

Experiment [12] addresses Cytochrome P450 3A4 (Homo sapiens) (UniProt P08684). Briefly: qHTS Assay for Activators of Cytochrome P450 3A4 (AID 885). Note: nearly all actives have a fitted effect of over 65% in size. In a few lines:
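CYP3A4 activity: Luciferin-PPXE O-dealkylation, 25uM substrate, 200mM KPO4, RT throughout. Read-out is luciferase luminescence; higher values reflect activation.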

In experiment [13] the target is Pyruvate kinase (Leishmania mexicana) (UniProt Q27686). Kind of experiment: qHTS Validation Assay for Inhibitors of Leishmania Mexicana Pyruvate Kinase (AID 945).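 Note: 0% = DMSO only neutral control wells.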 An outline of the steps: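 Eight-point qHTS titrations in triplicate, data normalized to DMSO neutral control. Reaction: 0.2 nM LmPYK E451W mutant, 0.5 mM PEP, 0.1 mM ADP, 7 mM MgCl2, pH 7.2, one hour at room temperature; luminescent ATP detection.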
Pyruvate kinase (Leishmania mexicana), sequence (Q27686 2-499 E452W): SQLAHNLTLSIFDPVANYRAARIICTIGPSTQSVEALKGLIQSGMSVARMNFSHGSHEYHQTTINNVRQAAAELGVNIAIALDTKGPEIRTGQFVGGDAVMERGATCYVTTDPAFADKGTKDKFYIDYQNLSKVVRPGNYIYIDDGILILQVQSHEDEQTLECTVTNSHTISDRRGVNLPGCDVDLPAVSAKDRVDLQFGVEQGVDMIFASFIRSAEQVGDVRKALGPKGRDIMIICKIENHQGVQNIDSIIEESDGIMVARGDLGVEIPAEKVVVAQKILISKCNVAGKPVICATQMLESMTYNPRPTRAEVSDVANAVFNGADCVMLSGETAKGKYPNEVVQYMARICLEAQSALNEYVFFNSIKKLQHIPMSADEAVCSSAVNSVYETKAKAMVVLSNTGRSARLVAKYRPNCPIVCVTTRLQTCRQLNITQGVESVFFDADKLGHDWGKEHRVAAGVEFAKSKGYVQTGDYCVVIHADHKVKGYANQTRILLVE

For experiment [14], the target named is Alpha-galactosidase A (Homo sapiens) (UniProt P06280). Briefly: Counterscreen for Glucocerebrosidase Inhibitors: qHTS Assay for Human alpha-Galactosidase at pH 4.5 (AID 992). Note: 0% is about no effect. An outline of the steps: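 Citrate buffer pH 4.5, Tween-20 0.005%. Enzyme 2 nM, substrate 80 uM, 20 min RT. Stop pH 10. Fluorescence Ex 365/Em 440. AC50 by Hill fit.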
Alpha-galactosidase A (Homo sapiens), sequence (P06280 whole entry, looked up): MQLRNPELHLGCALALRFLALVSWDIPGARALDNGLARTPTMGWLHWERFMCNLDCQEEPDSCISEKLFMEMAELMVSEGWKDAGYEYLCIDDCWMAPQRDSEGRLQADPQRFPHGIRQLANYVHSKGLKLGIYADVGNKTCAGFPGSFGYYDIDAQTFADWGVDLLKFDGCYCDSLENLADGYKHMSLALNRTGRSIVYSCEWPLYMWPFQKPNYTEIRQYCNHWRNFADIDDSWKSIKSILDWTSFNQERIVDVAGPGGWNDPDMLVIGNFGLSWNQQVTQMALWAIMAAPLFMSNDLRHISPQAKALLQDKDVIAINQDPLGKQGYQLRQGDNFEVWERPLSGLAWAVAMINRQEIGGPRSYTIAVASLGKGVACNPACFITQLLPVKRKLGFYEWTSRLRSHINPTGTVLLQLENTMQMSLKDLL
Experiment [15] concerns the target alpha-glucosidase (Oryza sativa, rice) (UniProt Q653V4). Briefly: Counterscreen for Glucocerebrosidase Inhibitors: qHTS Assay for Rice alpha-Glucosidase at pH 5.0 (AID 997).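 Note: 0% = full activity with enzyme and -100% = basal without enzyme.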 An outline of the steps: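 Endpoint fluorogenic assay at pH 5.0: compounds (0.7 nM to 77 uM) titrated against 4 nM rice enzyme and 400 uM 4-MU-alpha-glucoside for 20 min at room temperature; NaOH/glycine stop, read ex 365/em 440 nm, Hill-fitted AC50.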
(In general: Counterscreens check selectivity or assay interference.)

Where [16] appears, read: measured here: cell count channel max response.
Setting [17] is: measured here: lipid channel max response.

Cytochrome P450 1A2 (Homo sapiens), sequence (P05177 whole entry, looked up): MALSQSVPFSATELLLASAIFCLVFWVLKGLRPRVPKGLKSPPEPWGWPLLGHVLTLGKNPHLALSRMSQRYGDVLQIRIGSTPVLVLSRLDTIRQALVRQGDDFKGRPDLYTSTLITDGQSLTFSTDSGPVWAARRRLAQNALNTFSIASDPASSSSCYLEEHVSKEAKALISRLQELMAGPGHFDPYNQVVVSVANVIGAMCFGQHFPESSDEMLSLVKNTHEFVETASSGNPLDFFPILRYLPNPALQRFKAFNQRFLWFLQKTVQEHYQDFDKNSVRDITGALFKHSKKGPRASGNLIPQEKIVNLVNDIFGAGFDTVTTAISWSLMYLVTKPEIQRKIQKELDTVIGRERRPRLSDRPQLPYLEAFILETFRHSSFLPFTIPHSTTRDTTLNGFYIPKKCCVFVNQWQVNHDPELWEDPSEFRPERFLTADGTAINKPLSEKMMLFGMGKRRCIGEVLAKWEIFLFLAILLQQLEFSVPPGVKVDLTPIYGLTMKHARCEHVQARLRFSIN
Ubiquitin carboxyl-terminal hydrolase 1 (Homo sapiens), sequence (O94782 whole entry, looked up): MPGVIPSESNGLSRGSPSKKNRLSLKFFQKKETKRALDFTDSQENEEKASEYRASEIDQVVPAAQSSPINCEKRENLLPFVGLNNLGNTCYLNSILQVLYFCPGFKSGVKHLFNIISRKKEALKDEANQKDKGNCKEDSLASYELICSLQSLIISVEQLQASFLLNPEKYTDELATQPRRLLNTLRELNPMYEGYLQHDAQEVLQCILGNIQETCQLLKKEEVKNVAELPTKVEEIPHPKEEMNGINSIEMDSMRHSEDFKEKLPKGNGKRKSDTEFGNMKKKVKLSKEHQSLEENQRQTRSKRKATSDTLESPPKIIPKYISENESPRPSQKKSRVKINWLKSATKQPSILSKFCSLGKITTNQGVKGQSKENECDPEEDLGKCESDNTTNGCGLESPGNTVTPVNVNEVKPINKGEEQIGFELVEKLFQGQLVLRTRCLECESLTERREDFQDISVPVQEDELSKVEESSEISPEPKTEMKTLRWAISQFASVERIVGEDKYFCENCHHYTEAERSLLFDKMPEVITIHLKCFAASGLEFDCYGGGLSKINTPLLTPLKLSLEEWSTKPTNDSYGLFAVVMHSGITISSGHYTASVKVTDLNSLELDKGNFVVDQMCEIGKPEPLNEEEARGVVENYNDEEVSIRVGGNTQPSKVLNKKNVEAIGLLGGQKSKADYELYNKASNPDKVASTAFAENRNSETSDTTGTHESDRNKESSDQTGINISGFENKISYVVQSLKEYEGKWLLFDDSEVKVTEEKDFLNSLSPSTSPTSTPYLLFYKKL
Glucocorticoid receptor (Homo sapiens), sequence (P04150 whole entry, looked up): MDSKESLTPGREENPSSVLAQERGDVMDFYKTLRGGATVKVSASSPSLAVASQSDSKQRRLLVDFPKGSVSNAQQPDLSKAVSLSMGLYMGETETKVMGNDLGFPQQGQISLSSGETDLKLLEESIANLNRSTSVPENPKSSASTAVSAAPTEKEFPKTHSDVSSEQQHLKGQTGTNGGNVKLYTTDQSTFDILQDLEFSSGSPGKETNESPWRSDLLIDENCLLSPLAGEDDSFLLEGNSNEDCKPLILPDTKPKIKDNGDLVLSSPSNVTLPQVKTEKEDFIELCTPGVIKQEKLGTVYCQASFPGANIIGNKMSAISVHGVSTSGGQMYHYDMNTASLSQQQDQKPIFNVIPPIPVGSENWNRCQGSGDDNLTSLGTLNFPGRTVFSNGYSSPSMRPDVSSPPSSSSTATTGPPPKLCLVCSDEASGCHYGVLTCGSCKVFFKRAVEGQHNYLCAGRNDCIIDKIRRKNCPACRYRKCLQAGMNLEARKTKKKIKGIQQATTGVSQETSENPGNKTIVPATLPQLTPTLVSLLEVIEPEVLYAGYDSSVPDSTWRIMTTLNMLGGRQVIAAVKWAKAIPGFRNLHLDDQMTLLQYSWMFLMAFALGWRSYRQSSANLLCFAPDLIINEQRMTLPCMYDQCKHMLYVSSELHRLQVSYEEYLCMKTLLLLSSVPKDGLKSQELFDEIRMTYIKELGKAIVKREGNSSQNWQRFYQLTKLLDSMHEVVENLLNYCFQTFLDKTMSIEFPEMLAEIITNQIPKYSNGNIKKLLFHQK
3',5'-cyclic-AMP phosphodiesterase 4B (Homo sapiens), sequence (Q07343 whole entry, looked up): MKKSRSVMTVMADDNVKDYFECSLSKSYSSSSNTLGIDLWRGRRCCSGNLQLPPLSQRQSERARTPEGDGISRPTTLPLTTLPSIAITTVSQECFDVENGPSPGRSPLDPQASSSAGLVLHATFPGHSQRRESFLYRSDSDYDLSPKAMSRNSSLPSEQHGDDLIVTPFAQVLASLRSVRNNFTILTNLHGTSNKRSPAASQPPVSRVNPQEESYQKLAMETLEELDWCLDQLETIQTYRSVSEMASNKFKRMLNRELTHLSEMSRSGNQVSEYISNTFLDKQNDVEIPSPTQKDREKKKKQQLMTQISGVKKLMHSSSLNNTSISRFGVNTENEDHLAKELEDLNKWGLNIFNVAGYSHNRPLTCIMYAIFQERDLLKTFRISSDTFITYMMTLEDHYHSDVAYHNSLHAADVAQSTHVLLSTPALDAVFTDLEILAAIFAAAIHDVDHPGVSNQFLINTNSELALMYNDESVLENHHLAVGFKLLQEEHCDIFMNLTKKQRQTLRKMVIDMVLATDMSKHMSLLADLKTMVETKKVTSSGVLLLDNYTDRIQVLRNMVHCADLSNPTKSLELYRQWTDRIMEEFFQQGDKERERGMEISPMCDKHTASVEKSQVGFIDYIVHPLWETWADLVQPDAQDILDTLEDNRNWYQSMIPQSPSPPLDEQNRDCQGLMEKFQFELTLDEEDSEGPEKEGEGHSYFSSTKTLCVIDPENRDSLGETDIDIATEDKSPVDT
Cytochrome P450 3A4 (Homo sapiens), sequence (P08684 whole entry, looked up): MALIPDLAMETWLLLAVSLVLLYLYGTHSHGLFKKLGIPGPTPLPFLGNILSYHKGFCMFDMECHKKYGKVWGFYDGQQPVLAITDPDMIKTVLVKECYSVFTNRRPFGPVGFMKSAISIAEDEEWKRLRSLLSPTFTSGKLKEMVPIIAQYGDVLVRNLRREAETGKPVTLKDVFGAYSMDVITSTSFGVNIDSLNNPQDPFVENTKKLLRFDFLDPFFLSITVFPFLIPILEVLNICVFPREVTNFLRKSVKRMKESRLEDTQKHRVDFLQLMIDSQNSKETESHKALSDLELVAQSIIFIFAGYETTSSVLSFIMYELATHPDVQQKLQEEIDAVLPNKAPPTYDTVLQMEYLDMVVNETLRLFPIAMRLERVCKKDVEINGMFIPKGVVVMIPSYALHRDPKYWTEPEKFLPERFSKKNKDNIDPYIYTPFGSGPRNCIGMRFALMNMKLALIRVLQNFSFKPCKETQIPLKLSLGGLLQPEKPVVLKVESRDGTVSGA
Guanine nucleotide-binding protein G(i) subunit alpha-1 (Homo sapiens), sequence (P63096 whole entry, looked up): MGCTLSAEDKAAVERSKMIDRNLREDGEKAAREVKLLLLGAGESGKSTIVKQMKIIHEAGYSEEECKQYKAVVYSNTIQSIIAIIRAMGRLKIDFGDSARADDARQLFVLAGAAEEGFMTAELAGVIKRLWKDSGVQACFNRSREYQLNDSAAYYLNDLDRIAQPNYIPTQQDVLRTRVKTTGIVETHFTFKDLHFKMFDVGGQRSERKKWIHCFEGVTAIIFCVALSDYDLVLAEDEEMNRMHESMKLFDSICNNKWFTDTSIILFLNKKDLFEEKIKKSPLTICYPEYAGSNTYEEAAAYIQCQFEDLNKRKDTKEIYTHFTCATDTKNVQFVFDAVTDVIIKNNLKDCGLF

On to `O=C(O)/C=C1\CCCc2ccccc2[C@H]1O`, for which the Potency in experiment [1] and in experiment [2] was > 46 µM (inactive) throughout. For the same compound, the Potency result in experiment [3], in [5], in [6], in [7] and in experiment [8] was “inactive” throughout. In addition, the activity change, negative = inhibition in experiment [4] was 4.3% (inactive). The max response in [4] (setting [16]) was determined as 20.5%; in [4] (setting [17]), 25.8%.
Regarding `Cc1ccccc1N=C(N)Nc1ccccc1C`, the Potency result in experiment [9], in experiment [5], in experiment [6], in experiment [7] and in experiment [8] was “inactive” in each case. Moreover, in experiment [2], the Potency was > 46 µM (inactive). Moreover, in experiment [4], the activity change, negative = inhibition was 3.82% (inactive). The max response was 2.46% in [4] (setting [16]) and 7.24% in experiment [4] (setting [17]).
On to `CC(C)(C)c1ccc(S(=O)(=O)/C=C\C#N)cc1`, for which the Potency is 3.98 µM (active) and 1.58 µM (active) in experiment [9]; > 46 µM (inactive) in [1]; > 46 µM (inactive) in experiment [2]; 31.6 µM (active) in experiment [4]. For the same compound, the Potency entry in [10], in experiment [12], in [13], in experiment [6], in experiment [7] and in [8] was “inactive” in each case. In addition, the outcome in experiment [11], in experiment [14] and in experiment [15] was inactive. Further, the max response in experiment [4] (setting [16]) is 5.78%; in experiment [4] (setting [17]) it was -82.4%.
As for `COc1ccccc1N1CCN(CCCCN2C(=O)CCC2=O)CC1`, the Potency in [1] and in experiment [2] was > 46 µM (inactive) in each case. In addition, the Potency entry in experiment [3], in experiment [10], in [5], in experiment [6], in experiment [7] and in [8] was “inactive” throughout. In [4], the activity change, negative = inhibition is -4.36% (inactive). For the same compound, the max response in [4] (setting [16]) was -1.96%; in experiment [4] (setting [17]), -4.4%.
As to `Nc1nc2c(nc(Br)n2[C@@H]2O[C@H]3COP(=O)(O)O[C@H]3[C@@H]2O)c(=O)[nH]1`, the Potency in [1] and in experiment [2] was > 46 µM (inactive) in each case. The activity change, negative = inhibition in experiment [4] was -3.52% (inactive). Besides, the max response in experiment [4] (setting [16]) is -4.09%; in experiment [4] (setting [17]), -7.98%. The Potency entry in experiment [5], in [6], in [7] and in [8] was “inactive” each time.
As for `O=C1C(c2ccccn2)=[N+]([O-])c2ccccc21`, the Potency is 158 nM (active) in experiment [9], > 46 µM (inactive) in experiment [1] and > 46 µM (inactive) in experiment [2]. For the same compound, the Potency entry in experiment [3], in [10], in [6], in [7] and in experiment [8] was “inactive” throughout. In experiment [4], the activity change, negative = inhibition was 3.2% (inactive). Besides, the max response in experiment [4] (setting [16]) was found to be 20%; in [4] (setting [17]), 22.9%.
As for `NCCCNCCCCN(CCCN)/[N+]([O-])=N/O`, the Potency in experiment [1] and in experiment [2] was > 46 µM (inactive) in each case. In addition, the Potency entry in experiment [3], in experiment [10], in [5], in experiment [7] and in experiment [8] was “inactive” throughout. The activity change, negative = inhibition in [4] is -0.752% (inactive). For the same compound, the values for the max response in experiment [4] (setting [16]) and in experiment [4] (setting [17]) were -8.77% and -8.94%, respectively.
`N[C@H](C(=O)O)c1nn[nH]n1`: the Potency entry in experiment [9], in experiment [3], in experiment [10], in experiment [6], in experiment [7] and in [8] was “inactive” throughout. Further, the Potency in [1] and in experiment [2] was > 46 µM (inactive) in each case. In [4], the activity change, negative = inhibition is 1.12% (inactive). The max response is -0.925% in experiment [4] (setting [16]) and -0.771% in experiment [4] (setting [17]).
With `OC[C@@H]1O[C@@H](n2cnc3c(N[C@H]4CCC[C@@H]4O)ncnc32)[C@H](O)[C@H]1O`, the Potency in experiment [1] and in experiment [2] was > 46 µM (inactive) in each case. Moreover, the Potency entry in experiment [3], in [10], in experiment [5], in experiment [6], in [7] and in experiment [8] was “inactive” throughout. Also, the activity change, negative = inhibition in experiment [4] is 3.72% (inactive). For the same compound, the values for the max response in [4] (setting [16]) and in experiment [4] (setting [17]) were -18.9% and -17.5%, respectively.
